Test results reported in PubChem BioAssay AID620 (Sanford-Burnham Center for Chemical Genomics, 2007).
About 360 (0.41%) of roughly 87,000 compounds were called active. Many of the other results were omitted from the sample, so actives are more common in it than they were. Unmarked numbers belong to inactive results. Rule as the data show it: active = cytotoxicity above about 50%; inactive = the rest.

Experiment: HT1080 cell viability loss – fluorescence readout (AID 620);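 also: cells exposed to compound overnight then 4 h with Alamar Blue; 0% = vehicle DMSO and 100% = killing control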
Conditions: at 10 µM, stronger effect = higher value
With `CN(C)CCCNC(=O)CC(c1ccccc1)c1ccccc1O` (stereo not drawn) the cytotoxicity was 5.3%.
For `C=CCOn1c(C)c(C(C)=O)c2c3nonc3ccc21`, the cytotoxicity was 2.2%.
`COc1cccc(N2CCN(c3ncnc4c3[nH]c3ccccc34)CC2C)c1` (stereo not drawn) gave a cytotoxicity of -3%.
With `COC(=O)C1=[N+]([O-])OC(C(=O)OC)C1c1c[nH]c2ccccc12` (stereo not drawn) the cytotoxicity was 41.5%.
In the case of `COC(=O)c1ccc(NC(=O)CSc2nncn2C)cc1`, the cytotoxicity is reported as 3.9%.
Compound `CCOc1ccc(S(=O)(=O)N2CCN(C)CC2)c(C)c1C` has a cytotoxicity of 11.2%.
`Cc1nn(-c2ccc(F)cc2)c2sc(C(=O)N3CCCCCC3)cc12` gave a cytotoxicity of -14%.
Work on `CCC1Oc2ccccc2N(CC(=O)NCCCN2CCOCC2)C1=O` (stereo not drawn) yielded a cytotoxicity of -2.1%.
For `COc1ccc(Nc2cc(C)nc(-n3nc(C)cc3C)n2)cc1`, the cytotoxicity was 65.9% (active).
With `Cn1c(=N)n(CC(O)c2ccco2)c2ccccc21` (stereo not drawn) the cytotoxicity was -14.7%.
With `CCN1CCCC1CNC(=O)CN1C(=O)COc2ccc(C)cc21` (stereo not drawn) the cytotoxicity was -4.1%.
For `Cc1c(C(=O)OCC2CCCO2)[nH]c2c1C(=O)CC(c1ccco1)C2` (stereo not drawn), the cytotoxicity was 52.9% (active).
With `CCOC(=O)CS(=O)(=O)c1nc(-c2ccccc2)cc(C(F)(F)F)n1` the cytotoxicity was 8.3%.
`CCCN1CCN(C(c2cc3cc4c(cc3[nH]c2=O)OCO4)c2nnnn2C(C)(C)C)CC1` (stereo not drawn) gave a cytotoxicity of 1.4%.
With `COc1ccc(-c2nc(-c3ccccc3)c(-c3cc([N+](=O)[O-])ccc3C)[nH]2)cc1O` the cytotoxicity was 10.8%.
Work on `COc1ccc(Cl)cc1NS(=O)(=O)c1ccc(S(=O)(=O)N2CCCC2)cc1` yielded a cytotoxicity of -1.1%.
For `CC(C)Cc1nnc(NC(=O)CC(=O)Nc2ccccc2C(=O)O)s1`, the cytotoxicity was -4.8%.
In the case of `CC(C)NC(=O)c1ccccc1-c1nc(-c2ccccc2Cl)no1`, the cytotoxicity is reported as 50.9% (active).
In the case of `COc1ccccc1-n1cnc2cc(NCc3ccccn3)ccc21`, the cytotoxicity is reported as -10%.
In the case of `Cc1ccsc1C(=O)N1CC(=O)Nc2ccccc21`, the cytotoxicity is reported as -1.3%.
Work on `CCOC(=O)CNc1c(-c2ccc(O)cc2)nc2ccc(Cl)cn12` yielded a cytotoxicity of 36.6%.
For `CCOC(=O)C1=C(N)n2c(s/c(=C\c3cccs3)c2=O)=C(C(=O)OCC)C1c1cccs1` (stereo not drawn), the cytotoxicity was 56.3% (active).
Compound `Cc1ccccc1NS(=O)(=O)c1ccc(F)cc1` has a cytotoxicity of 6.2%.
`O=C(C1CC1)N1CCCN(C(=O)C2CC2)CC1` gave a cytotoxicity of 1.3%.
With `COc1cc(C2CC(=O)c3cnc(N4CCN(Cc5ccccc5)CC4)nc3C2)cc(OC)c1OC` (stereo not drawn) the cytotoxicity was 52.5% (active).
Work on `COc1ccc(N2CCN(c3ncnc4nc[nH]c34)CC2)cc1` yielded a cytotoxicity of -6.5%.
With `COc1ccc(CCNS(=O)(=O)c2ccc(N3CCCC3=O)cc2)cc1` the cytotoxicity was -12.5%.
With `CC1=CC(C)(C)Nc2ccc(OC(=O)c3cccnc3)cc21` the cytotoxicity was 14.7%.
In the case of `O=C1CCc2cc(S(=O)(=O)N3CCCC3C(=O)N3CCN(c4ccccc4)CC3)ccc2N1` (stereo not drawn), the cytotoxicity is reported as -3.8%.
Compound `O=C(CSc1nc2c(c(=O)n1-c1ccc(Cl)cc1)SCC2)N1CCCC1` has a cytotoxicity of -1.5%.
`COc1ccc(C)cc1NC(=O)CNC(=O)Cn1ccc2ccccc2c1=O` showed a cytotoxicity of 7.1%.
For `CCCCNC(=O)c1cc2c(=O)n3cccc(C)c3nc2n(Cc2ccncc2)c1=N`, the cytotoxicity was 54.1% (active).
With `COc1ccc(-n2c3c(cc(C(=O)Nc4ccc(C)cc4)c2=O)C(=O)CCC3)cc1` the cytotoxicity was 14.6%.
For `Cc1cccc2cc(C#N)c(SCC(=O)N3CCC(C)CC3)nc12`, the cytotoxicity was -4.3%.
Work on `COc1ccc(OC)c(Nc2cc(C)nc3ccccc23)c1` yielded a cytotoxicity of 20.6%.
For `CC(C(=O)N=c1sc2ccccc2n1C)N1C(=O)C2CC=CCC2C1=O` (stereo not drawn), the cytotoxicity was -11%.
Work on `CN(C)c1ccc(C(=O)C(O)c2ccccc2)cc1` (stereo not drawn) yielded a cytotoxicity of -14%.
With `O=C(Nc1ccc(N2CCN(Cc3ccccc3)CC2)cc1)c1ncn[nH]1` the cytotoxicity was -2.9%.
With `CN1/C(=C\C(=O)c2ccco2)C(C)(C)c2ccccc21` the cytotoxicity was 9%.
Compound `COc1cc(C2CC(=O)c3c([nH]c(C(=O)OCCOC(C)C)c3C)C2)cc(OC)c1OC` (stereo not drawn) has a cytotoxicity of -1.3%.
Work on `CC1/C(=N/O)CC(c2ccccc2)N(C)C1c1ccccc1` (stereo not drawn) yielded a cytotoxicity of -0.2%.
In the case of `CCCOc1ccc2ccccc2c1/C=N/n1c(C)nnc1-n1nc(C)cc1C`, the cytotoxicity is reported as 61.6% (active).
Work on `O=C(Nc1ccccc1)N1CCCC2CCCCC21` (stereo not drawn) yielded a cytotoxicity of 6.5%.
With `O=C(c1cccs1)c1no[n+]([O-])c1C(=O)c1cccs1` the cytotoxicity was 73.8% (active).
Work on `CN(C)c1ncc(C2=C(Cl)C(=O)C(N3CCCC3)=C(Cl)C2=O)s1` yielded a cytotoxicity of 16.7%.
With `Cc1ccccc1NC(=O)c1cccc2nccnc12` the cytotoxicity was -4.6%.
For `COc1ccccc1NS(=O)(=O)c1cccs1`, the cytotoxicity was 8.9%.
`CCN(CC)C(=O)CN(C#N)c1nc(OC)nc(N(C)C)n1` gave a cytotoxicity of 5.3%.
With `CCOc1ccccc1C1CC(=O)Nc2cc3c(cc21)OCCO3` (stereo not drawn) the cytotoxicity was 68.1% (active).
Compound `Cc1cccc(-c2nnc3n2N=C(c2ccccc2)CS3)c1` has a cytotoxicity of 5.5%.
In the case of `CCCCOc1ccc(Br)cc1/C(C)=N/NC1=NCCN1`, the cytotoxicity is reported as 65.1% (active).
With `Cc1cccc(-c2noc(CCC(=O)NCc3ccco3)n2)c1` the cytotoxicity was 7.3%.
`CCOc1ccc(C2=Nn3c(nnc3-c3ccc(OC)cc3)SC2)cc1` gave a cytotoxicity of 38%.
Compound `COc1cccc(OCC(=O)Nc2c(C(=O)Nc3ccc(OC)cc3OC)oc3ccccc23)c1` has a cytotoxicity of 2.3%.
For `Cc1cc(C(=O)CSc2nnc(-c3ccccc3F)o2)c(C)n1Cc1cccs1`, the cytotoxicity was -6.5%.
`CCOc1ccccc1-c1nc(-c2cc3ccccc3nc2OC)no1` showed a cytotoxicity of -4.6%.
For `COc1ccc(N/N=C(\C=N\O)C(=O)c2ccc(OC)cc2)cc1`, the cytotoxicity was 59% (active).
For `CCOCCCn1c(SCC(=O)Nc2ccc(C(N)=O)cc2)nc2ccccc2c1=O`, the cytotoxicity was -6%.
`COc1ccc(Oc2cn[nH]c2-c2ccc(O)cc2O)cc1` showed a cytotoxicity of 19%.
`CCOC(=O)CCP(=O)(O)C(C)(O)c1ccccc1` (stereo not drawn) showed a cytotoxicity of -7.3%.
With `COc1ccc(NS(=O)(=O)c2cc(C)ccc2C)cc1` the cytotoxicity was 2.8%.
With `CCCCOc1ccccc1C1CC(=O)NC2=C1C(=O)CCC2` (stereo not drawn) the cytotoxicity was 56% (active).
`CCN1C(=O)/C(=C\N2CCCCCC2)SC1=S` gave a cytotoxicity of -5.6%.
